According to PubChem BioAssay:
Unmarked numbers belong to inactive results. Where a call stands in place of a potency, no number is given. For some of these results: Potency and affinity values are given separately. Active and inactive are the calls of the source. Unless noted, no rule for the calls is given here.

Assays:
[1] = antimalarial activity against Dd2 strain (AID 2302;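 active = growth inhibition above 50% at the single 2 µM test dose, taken to imply half-maximal potency below 2 µM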); conditions: P. falciparum Dd2 in RBCs, LDH growth readout, 72 h; at 2 µM; stronger effect = higher value
[2] = human hepatoma cell viability loss – ATP luminescence, cytotoxicity control for P. falciparum antimalarial project, primary screen (AID 2303;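 active = inhibition above 50%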); conditions: HepG2 viability, 24-48 h, at 10 µM, stronger effect = higher value
[3] = target: L-lactate dehydrogenase (Plasmodium falciparum (isolate CDC / Honduras)) (UniProt Q27743); assay: PfLDH activity inhibition – cell lysate, 3D7 strain, counter-screen for P. falciparum growth inhibition project (AID 2304); conditions: P. falciparum 3D7 crude extract, LDH APAD/NBT absorbance; at 2 µM; stronger effect = higher value
[4] = inhibition of 3D7 malaria parasite growth – strain 3D7 (AID 2306); conditions: P. falciparum 3D7 erythrocytic growth, LDH absorbance, 72 h; at 2 µM; stronger effect = higher value
[5] = target: Calcium-dependent protein kinase 1 (Plasmodium falciparum (isolate 3D7)) (UniProt P62344); assay: PfCDPK1 kinase inhibitors, biochemical, TCAMS library (AID 1159585; cut-off not given, nearly all actives have IC50 up to about 0.98 µM;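 also: inhibitors leave more ATP so luminescence rises with inhibition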); conditions: recombinant PfCDPK1, Kinase-Glo ATP depletion luminescence
[6] = target: Plasmodium falciparum protein kinase 6 (PK6, PF3D7_1337100) (UniProt Q8IDW1); assay: PfPK6 kinase inhibitors, biochemical, TCAMS library (AID 1159586); conditions: recombinant PfPK6, Kinase-Glo ATP depletion luminescence
[7] = target: Protein kinase 7 (PK7), Plasmodium falciparum 3D7 (PF3D7_0213400) (UniProt Q7YTF7); assay: inhibition of Plasmodium PK7 catalytic activity – biochemical, TCAMS antimalarial set, Kinase-Glo luminescence (AID 1159587); conditions: recombinant PfPK7, Kinase-Glo ATP depletion luminescence
[8] = target: Calcium-dependent protein kinase 4 (Plasmodium falciparum (isolate 3D7)) (UniProt Q8IBS5); assay: PfCDPK4 kinase inhibitors, biochemical, TCAMS library (AID 1159588; cut-off not given, nearly all actives have IC50 up to about 0.91 µM); conditions: recombinant PfCDPK4, Kinase-Glo ATP depletion luminescence
Calcium-dependent protein kinase 4 (Plasmodium falciparum (isolate 3D7)), sequence (Q8IBS5 whole entry, looked up): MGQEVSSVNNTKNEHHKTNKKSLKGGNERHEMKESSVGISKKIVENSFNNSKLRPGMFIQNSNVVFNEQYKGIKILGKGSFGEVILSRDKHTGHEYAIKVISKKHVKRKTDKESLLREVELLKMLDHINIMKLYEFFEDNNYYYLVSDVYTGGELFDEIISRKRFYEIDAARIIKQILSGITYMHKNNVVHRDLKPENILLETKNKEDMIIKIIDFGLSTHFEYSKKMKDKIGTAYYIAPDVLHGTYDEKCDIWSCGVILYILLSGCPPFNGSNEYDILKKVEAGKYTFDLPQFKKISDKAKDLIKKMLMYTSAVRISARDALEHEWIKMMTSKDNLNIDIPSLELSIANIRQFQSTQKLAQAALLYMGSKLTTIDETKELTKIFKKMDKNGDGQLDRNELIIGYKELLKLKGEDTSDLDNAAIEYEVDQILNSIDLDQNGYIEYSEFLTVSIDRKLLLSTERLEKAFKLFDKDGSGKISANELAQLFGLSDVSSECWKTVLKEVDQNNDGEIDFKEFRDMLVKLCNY

Plasmodium falciparum protein kinase 6 (PK6, PF3D7_1337100), sequence (Q8IDW1 1-305): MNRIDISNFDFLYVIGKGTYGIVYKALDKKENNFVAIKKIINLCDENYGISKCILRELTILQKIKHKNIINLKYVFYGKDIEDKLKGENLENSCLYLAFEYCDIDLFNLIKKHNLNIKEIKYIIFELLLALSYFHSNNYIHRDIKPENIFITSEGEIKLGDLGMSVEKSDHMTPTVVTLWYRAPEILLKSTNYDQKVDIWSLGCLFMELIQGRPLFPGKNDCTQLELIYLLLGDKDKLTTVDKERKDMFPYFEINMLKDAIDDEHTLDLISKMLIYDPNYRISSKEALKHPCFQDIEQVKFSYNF
Calcium-dependent protein kinase 1 (Plasmodium falciparum (isolate 3D7)), sequence (P62344 whole entry, looked up): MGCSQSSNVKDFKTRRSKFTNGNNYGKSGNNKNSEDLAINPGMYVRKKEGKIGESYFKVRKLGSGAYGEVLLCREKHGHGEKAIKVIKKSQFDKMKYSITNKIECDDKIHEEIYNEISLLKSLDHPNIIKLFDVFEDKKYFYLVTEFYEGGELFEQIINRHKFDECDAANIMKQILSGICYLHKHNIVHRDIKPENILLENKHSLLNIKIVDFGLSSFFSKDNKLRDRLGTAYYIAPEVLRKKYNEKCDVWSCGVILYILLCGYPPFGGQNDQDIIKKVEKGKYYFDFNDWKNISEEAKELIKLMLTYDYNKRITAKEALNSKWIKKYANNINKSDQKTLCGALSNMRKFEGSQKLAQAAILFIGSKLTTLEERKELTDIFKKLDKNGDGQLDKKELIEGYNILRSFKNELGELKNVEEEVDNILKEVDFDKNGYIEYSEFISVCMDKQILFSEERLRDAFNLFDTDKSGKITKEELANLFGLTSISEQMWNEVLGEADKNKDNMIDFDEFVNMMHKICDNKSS
L-lactate dehydrogenase (Plasmodium falciparum (isolate CDC / Honduras)), sequence (Q27743 whole entry, looked up): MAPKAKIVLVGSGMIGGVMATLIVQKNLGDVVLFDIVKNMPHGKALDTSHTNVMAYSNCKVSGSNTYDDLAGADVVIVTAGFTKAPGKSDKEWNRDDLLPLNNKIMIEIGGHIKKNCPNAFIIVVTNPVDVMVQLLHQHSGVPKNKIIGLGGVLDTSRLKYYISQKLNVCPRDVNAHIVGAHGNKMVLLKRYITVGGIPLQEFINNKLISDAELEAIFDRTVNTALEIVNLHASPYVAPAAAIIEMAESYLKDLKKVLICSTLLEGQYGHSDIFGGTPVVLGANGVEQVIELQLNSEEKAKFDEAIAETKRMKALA
Protein kinase 7 (PK7), Plasmodium falciparum 3D7 (PF3D7_0213400), sequence (Q7YTF7 1-343): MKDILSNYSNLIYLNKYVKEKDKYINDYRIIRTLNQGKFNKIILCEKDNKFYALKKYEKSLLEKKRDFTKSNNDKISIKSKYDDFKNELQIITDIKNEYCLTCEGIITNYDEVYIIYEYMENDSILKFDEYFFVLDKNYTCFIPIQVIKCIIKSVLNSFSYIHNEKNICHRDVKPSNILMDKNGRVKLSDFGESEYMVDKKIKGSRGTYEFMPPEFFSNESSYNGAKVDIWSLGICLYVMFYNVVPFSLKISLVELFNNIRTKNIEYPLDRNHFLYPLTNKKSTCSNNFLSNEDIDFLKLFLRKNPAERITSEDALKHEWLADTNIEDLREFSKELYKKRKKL

Compound | growth inhibition [1] | inhibition [2] | inhibition [3] [%] | growth inhibition [4] | outcome [5] | outcome [6] | outcome [7] | outcome [8]
CCOc1ccc(Br)cc1/C=C/C(=O)Nc1ccc(C2CCN(C)CC2)cc1 | 71% (active) | 30% | -2 | 100% (active) | inactive | inactive | inactive | inactive
CCCC(CNCc1ccc(Cl)c(C(F)(F)F)c1)CNc1nc2ccncc2[nH]1 (stereo not drawn) | 8% | 26% | -1 | 99% (active) | inactive | inactive | inactive | inactive
CC(C)(C)OC(=O)NCc1ccc(Nc2nnc(-c3ccc(OCC(=O)NCc4cc(C(F)(F)F)cc(C(F)(F)F)c4)c([N+](=O)[O-])c3)o2)cc1 | 92% (active) | 24% | -1 | 97% (active) | inactive | inactive | inactive | inactive
CCc1ccc(CN2CCCCC(NC(=O)c3cc(-c4ccccc4F)cs3)C2)cc1 (stereo not drawn) | 12% | 25% | -4 | 87% (active) | inactive | inactive | inactive | inactive
COc1ccc(C2CCN(CCCCNC(=O)c3ccc(NC(=O)c4ccc(Cl)cc4)cc3)C2)c(OC)c1 (stereo not drawn) | -1% | 18% | 2 | 84% (active) | inactive | inactive | inactive | inactive
COc1cc(CNC2Cc3ccccc3C2)ccc1Oc1ccc2nc[nH]c2c1 | 50% (active) | 30% | -1 | 98% (active) | inactive | inactive | inactive | inactive
CC(C)(C)c1ccc(CN2CCCCC(NC(=O)c3cc(-c4cccc(Cl)c4)cs3)C2)cc1 (stereo not drawn) | 60% (active) | 11% | 1 | 96% (active) | inactive | inactive | inactive | inactive
Cc1noc(C)c1-c1ccc2c(Nc3ccccc3C(C)(C)C)c(C(=O)NCc3cccc4ccccc34)cnc2c1 | 64% (active) | 4% | -2 | 96% (active) | inactive | inactive | inactive | inactive
Cc1cc(NC(=O)Nc2ccc3ccn(C)c3c2)c2ccccc2n1 | 69% (active) | 11% | -1 | 102% (active) | inactive | inactive | inactive | inactive
COc1cc(Cc2cnc(NCCN3CCNCC3)nc2N)ccc1OCc1ccc(C(F)(F)F)cc1 | 4% | 12% | 4 | 98% (active) | inactive | inactive | inactive | inactive
COc1ccc(CCN(C)CCCN2CCC(NC(=O)c3cccc4c(=O)c5ccccc5sc34)CC2)cc1OC | 79% (active) | 67% (active) | 4 | 97% (active) | inactive | inactive | inactive | inactive
CC(c1cccc(S(=O)(=O)NCc2ccc(Cl)cc2Cl)c1)N1CCC(N2CCCCC2)CC1 (stereo not drawn) | 40% | 36% | -2 | 100% (active) | inactive | inactive | inactive | inactive
N#Cc1ccc(-c2ccc(C(=O)Nc3ccc4c(c3)CCN(C3CCC3)CC4)nc2)cc1 | 63% (active) | 21% | 0 | 99% (active) | inactive | inactive | inactive | inactive
COc1cc(C(=O)NC2CCN(Cc3ccccc3)CC2)ccc1-c1nc2c(Cl)cc(C(F)(F)F)cc2[nH]1 | 56% (active) | 7% | 1 | 103% (active) | inactive | inactive | inactive | inactive
CC(C)(C(=O)Nc1ccc(N2CCC3(CCCN(CC4CC4)C3)CC2)c(Cl)c1)c1cccc(C(F)(F)F)c1 | 0% | 27% | 4 | 92% (active) | inactive | inactive | inactive | inactive
O=C1COc2ccc(CNC3CCC(O)(CCc4ccnc5cc6c(cc45)OCCO6)CC3)nc2N1 (stereo not drawn) | -1% | -5% | -6 | 92% (active) | inactive | inactive | inactive | inactive
CCOC(=O)c1ccc(NC(=O)Nc2cccc(-c3ccc(-c4nc5ccccc5[nH]4)cc3)c2)cc1 | 86% (active) | 54% (active) | -2 | 100% (active) | inactive | inactive | inactive | inactive
Cc1cccc2[nH]c(-c3cccc(-c4ccc(NC(=O)c5cnc[nH]5)cc4)c3)nc12 | 48% | 8% | 3 | 101% (active) | inactive | inactive | inactive | inactive
CCc1c[nH]c2c(N3CCCC3=O)cc(C(=O)N[C@@H](Cc3ccccc3)[C@H](O)CNC(C)(C)c3cccc(C(F)(F)F)c3)cc12 | 99% (active) | 10% | 1 | 98% (active) | inactive | inactive | inactive | inactive
NC1CCN(Cc2cccc(-c3ccc(-c4nc5ccccc5[nH]4)cc3)c2)C1 (stereo not drawn) | 58% (active) | 24% | -7 | 100% (active) | inactive | inactive | inactive | inactive
Cc1nc(N)nc(N)c1-c1ccc2ccccc2c1 | 2% | 60% (active) | 6 | 97% (active) | inactive | inactive | inactive | inactive

Compound | growth inhibition [1] | inhibition [2] | inhibition [3] [%] | growth inhibition [4] | outcome [5] | outcome [6] | outcome [7] | outcome [8]
CCOC(=O)c1cc(C(=O)OC)c2ccccn12 | 2% | 44% | -2 | 97% (active) | inactive | inactive | inactive | inactive
c1ccc(C(c2ccccc2)N2CCC(NCc3ccc(OCCCN4CCCCC4)cc3)CC2)cc1 | 101% (active) | 74% (active) | 4 | 100% (active) | inactive | inactive | inactive | inactive
CN1CCN(c2ccnc3ccc(NC(=O)Nc4ccc(Br)cc4)cc23)CC1 | 99% (active) | 12% | -5 | 101% (active) | inactive | inactive | inactive | inactive
Cn1nccc1C(=O)NCCNCc1cccc(-c2csc(-c3nc4ccccc4[nH]3)c2)c1 | 2% | 30% | 0 | 101% (active) | inactive | inactive | inactive | inactive
CCCCCCCCc1c(C)[nH]c(C)c(I)c1=O | 77% (active) | 5% | 4 | 91% (active) | inactive | inactive | inactive | inactive
COc1ccc2ncc(F)c(CCN3CCC(NCc4cc(OC)c5c(c4)OCCO5)CC3)c2n1 | 53% (active) | -2% | -3 | 101% (active) | inactive | inactive | inactive | inactive
CCCCN(Cc1cccc(C(F)(F)F)c1Cl)c1ccc(C(O)(C(F)(F)F)C(F)(F)F)cc1 | 55% (active) | 10% | -3 | 91% (active) | inactive | inactive | inactive | inactive
CN(C)c1ccc(NC2=NC(C)(C)N=C(N)N2)cc1 | 5% | -1% | -4 | 95% (active) | inactive | inactive | inactive | inactive
COc1ccc(CNC2Cc3ccccc3C2)cc1-c1ccc(S(=O)(=O)NCCN2CCCC2)c(F)c1 | 69% (active) | 44% | -6 | 101% (active) | inactive | inactive | inactive | inactive
CCOc1ccc2nc(C)cc(NN=Cc3ccccc3)c2c1 | 8% | 5% | -3 | 96% (active) | inactive | inactive | inactive | inactive
C=C(C)CSc1nc2c(c(=O)n1Cc1ccco1)C1(CCCCC1)Cc1ccccc1-2 | 68% (active) | 2% | -9 | 97% (active) | inactive | inactive | inactive | inactive
COc1cc2nc(N3CCC(CNC(=O)c4ccc(-c5ccc(-c6noc(C)n6)cc5C)cc4)CC3)nc(N)c2cc1OC | 99% (active) | 99% (active) | -4 | 100% (active) | inactive | inactive | inactive | inactive
N[C@@H](Cc1ccc(O)cc1)C(=O)NC(c1ccccc1)c1c(O)ccc2ccccc12 (stereo partly drawn) | 95% (active) | 6% | 2 | 95% (active) | inactive | inactive | inactive | inactive
Fc1cc(Cl)ccc1Nc1ccnc(Nc2ccc3cn[nH]c3c2)n1 | 56% (active) | 8% | -3 | 97% (active) | inactive | inactive | inactive | inactive
O=C(Nc1cccc(CN2CCCN(Cc3ccc(O)cc3)CC2)c1)c1cc2ccccc2s1 | 90% (active) | 27% | -7 | 100% (active) | inactive | inactive | inactive | inactive
CCCCCC(=O)N1CCOC(CCN2CCc3c(c4ccccc4n3C)C2)(c2ccc(Cl)c(Cl)c2)C1 (stereo not drawn) | 80% (active) | 24% | 1 | 95% (active) | inactive | inactive | inactive | inactive
CCCCn1c(Sc2ccc(C#N)c([N+](=O)[O-])c2)nnc1-c1cc(OC)cc(OC)c1 | 70% (active) | 7% | 2 | 94% (active) | inactive | inactive | inactive | inactive
COc1cc([N+](=O)[O-])ccc1NC(=O)c1cc(Cl)ccc1O | 100% (active) | 92% (active) | 6 | 87% (active) | inactive | inactive | inactive | inactive
CN(C)c1ccc(CN2CCC(NC(=O)c3ccc(-c4cccc(F)c4)s3)CC2)cc1 | 18% | 55% (active) | -1 | 91% (active) | inactive | inactive | inactive | inactive
CCOC(=O)c1c(NC(=O)c2ccccc2)sc2c(O)c(CN(CC)CC)ccc12 | 100% (active) | 9% | 4 | 100% (active) | inactive | inactive | inactive | inactive
